In the supplement of paper PMC11732987, “Enantioselective OTUD7B fragment discovery through chemoproteomics screening and high-throughput optimisation” (Communications Chemistry, 2025):

Assays:
Experiment in all cases: log2 ratio of Biotin-Ahx-Ub-VS probe labelling (fragment/DMSO); higher = less target engagement (more negative = stronger competition), active = hit call of the paper (q ≤ 0.05, log2 ratio ≤ -1)
Settings in all cases: compound concentration: 200 uM; treatment time: 3 h
USP42 = molecular target: T1, USP42 (UniProt Q9H9J4)
T1 sequence (whole entry): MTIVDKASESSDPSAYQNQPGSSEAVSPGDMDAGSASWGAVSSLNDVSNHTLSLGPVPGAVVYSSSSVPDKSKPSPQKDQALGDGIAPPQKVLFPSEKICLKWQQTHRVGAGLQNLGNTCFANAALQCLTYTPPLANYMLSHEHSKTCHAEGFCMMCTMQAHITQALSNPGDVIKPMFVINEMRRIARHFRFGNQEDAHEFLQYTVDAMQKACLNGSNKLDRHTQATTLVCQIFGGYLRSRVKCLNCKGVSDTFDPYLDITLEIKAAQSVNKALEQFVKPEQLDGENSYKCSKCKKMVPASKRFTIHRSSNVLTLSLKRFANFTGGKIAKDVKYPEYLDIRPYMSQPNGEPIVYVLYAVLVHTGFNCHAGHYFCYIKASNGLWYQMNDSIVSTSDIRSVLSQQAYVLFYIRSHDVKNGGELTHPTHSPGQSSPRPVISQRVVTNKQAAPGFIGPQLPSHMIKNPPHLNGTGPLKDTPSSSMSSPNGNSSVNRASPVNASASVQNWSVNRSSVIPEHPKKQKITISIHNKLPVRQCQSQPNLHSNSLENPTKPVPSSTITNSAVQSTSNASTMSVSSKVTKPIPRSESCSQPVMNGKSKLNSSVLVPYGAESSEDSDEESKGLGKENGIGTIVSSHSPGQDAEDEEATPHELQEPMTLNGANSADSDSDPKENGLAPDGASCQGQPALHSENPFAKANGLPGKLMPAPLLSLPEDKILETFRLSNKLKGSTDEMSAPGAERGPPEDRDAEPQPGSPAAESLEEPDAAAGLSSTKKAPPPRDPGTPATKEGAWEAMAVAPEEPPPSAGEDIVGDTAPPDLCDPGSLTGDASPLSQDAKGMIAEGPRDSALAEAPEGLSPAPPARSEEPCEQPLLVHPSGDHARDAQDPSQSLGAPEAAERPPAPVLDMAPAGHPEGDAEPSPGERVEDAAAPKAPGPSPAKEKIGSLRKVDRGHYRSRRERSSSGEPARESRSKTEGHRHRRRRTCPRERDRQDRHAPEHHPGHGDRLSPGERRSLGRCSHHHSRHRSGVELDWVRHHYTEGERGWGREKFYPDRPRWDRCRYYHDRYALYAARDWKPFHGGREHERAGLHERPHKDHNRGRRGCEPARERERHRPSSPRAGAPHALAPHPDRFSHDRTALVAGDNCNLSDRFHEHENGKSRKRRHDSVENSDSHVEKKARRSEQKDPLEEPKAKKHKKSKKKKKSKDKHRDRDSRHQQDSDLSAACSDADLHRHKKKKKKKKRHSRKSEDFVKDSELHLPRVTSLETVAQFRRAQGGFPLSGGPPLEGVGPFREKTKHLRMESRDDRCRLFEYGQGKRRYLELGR
Method in brief: (§1)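 Global-median-normalised Spectronaut label-free quantities were compared by unpaired t-test, and values are average log2 ratios of fragment over vehicle. Only proteins with ≥2 unique peptides were used. HEK293T lysate (495 µg per sample) was treated in triplicate with fragment at 200 µM or vehicle for 3 h and then with Biotin-Ahx-Ub-VS at 0.5 µM final for 1 h. Labelled DUBs were then NeutrAvidin-enriched, digested with LysC and trypsin, and run by diaPASEF LC-MS/MS.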

USP46 = USP46 (UniProt P62068)
USP46, sequence (P62068 whole entry): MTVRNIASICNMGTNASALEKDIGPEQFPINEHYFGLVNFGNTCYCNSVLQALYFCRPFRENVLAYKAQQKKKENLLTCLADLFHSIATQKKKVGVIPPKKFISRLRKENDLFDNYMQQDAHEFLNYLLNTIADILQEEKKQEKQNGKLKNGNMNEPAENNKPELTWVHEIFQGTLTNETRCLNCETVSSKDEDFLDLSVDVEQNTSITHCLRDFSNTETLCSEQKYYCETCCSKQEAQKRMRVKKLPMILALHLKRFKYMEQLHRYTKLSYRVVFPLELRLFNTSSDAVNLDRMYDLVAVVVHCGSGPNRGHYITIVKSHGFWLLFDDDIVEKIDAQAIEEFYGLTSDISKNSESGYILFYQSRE
Method in brief: as §1

USP47 = molecular target: T2, USP47 (UniProt Q96K76)
T2 sequence (whole entry): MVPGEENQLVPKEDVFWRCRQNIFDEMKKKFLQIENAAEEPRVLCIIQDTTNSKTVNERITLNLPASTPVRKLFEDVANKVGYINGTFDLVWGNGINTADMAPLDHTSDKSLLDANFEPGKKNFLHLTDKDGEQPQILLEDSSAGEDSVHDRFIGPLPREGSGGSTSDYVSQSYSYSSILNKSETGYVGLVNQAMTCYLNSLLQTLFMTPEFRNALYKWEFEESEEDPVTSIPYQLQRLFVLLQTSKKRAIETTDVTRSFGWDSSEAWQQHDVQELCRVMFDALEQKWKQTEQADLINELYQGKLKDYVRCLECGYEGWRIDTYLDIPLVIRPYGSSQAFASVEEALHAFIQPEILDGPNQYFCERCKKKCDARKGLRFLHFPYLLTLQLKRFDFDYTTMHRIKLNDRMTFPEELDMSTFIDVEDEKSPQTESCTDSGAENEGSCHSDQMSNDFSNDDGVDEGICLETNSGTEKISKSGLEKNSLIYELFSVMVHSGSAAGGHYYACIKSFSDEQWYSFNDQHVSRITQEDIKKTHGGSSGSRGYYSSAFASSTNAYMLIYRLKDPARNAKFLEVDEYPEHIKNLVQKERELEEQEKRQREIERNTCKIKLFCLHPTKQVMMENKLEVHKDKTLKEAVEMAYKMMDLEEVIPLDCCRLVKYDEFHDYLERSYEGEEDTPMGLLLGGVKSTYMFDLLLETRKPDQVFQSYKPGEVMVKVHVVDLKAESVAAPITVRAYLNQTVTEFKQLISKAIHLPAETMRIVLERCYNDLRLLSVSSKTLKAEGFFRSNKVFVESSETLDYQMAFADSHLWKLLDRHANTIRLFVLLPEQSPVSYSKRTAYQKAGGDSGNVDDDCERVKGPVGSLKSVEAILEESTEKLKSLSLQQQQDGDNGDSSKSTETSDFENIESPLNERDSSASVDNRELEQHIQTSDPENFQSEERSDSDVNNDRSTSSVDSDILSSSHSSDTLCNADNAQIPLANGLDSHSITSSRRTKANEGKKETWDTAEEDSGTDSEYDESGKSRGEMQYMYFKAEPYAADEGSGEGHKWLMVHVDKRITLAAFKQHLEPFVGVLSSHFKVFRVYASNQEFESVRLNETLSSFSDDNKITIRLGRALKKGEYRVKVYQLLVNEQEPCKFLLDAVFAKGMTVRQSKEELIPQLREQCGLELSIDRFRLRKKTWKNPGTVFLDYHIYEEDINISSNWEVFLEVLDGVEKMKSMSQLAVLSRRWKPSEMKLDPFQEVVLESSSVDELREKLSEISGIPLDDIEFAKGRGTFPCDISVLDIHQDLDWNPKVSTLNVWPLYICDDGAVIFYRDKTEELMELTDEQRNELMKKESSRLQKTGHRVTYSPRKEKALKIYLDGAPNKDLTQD
Method in brief: as §1

USP48 = molecular target: T3, USP48 (UniProt Q86UV5)
T3 sequence (whole entry): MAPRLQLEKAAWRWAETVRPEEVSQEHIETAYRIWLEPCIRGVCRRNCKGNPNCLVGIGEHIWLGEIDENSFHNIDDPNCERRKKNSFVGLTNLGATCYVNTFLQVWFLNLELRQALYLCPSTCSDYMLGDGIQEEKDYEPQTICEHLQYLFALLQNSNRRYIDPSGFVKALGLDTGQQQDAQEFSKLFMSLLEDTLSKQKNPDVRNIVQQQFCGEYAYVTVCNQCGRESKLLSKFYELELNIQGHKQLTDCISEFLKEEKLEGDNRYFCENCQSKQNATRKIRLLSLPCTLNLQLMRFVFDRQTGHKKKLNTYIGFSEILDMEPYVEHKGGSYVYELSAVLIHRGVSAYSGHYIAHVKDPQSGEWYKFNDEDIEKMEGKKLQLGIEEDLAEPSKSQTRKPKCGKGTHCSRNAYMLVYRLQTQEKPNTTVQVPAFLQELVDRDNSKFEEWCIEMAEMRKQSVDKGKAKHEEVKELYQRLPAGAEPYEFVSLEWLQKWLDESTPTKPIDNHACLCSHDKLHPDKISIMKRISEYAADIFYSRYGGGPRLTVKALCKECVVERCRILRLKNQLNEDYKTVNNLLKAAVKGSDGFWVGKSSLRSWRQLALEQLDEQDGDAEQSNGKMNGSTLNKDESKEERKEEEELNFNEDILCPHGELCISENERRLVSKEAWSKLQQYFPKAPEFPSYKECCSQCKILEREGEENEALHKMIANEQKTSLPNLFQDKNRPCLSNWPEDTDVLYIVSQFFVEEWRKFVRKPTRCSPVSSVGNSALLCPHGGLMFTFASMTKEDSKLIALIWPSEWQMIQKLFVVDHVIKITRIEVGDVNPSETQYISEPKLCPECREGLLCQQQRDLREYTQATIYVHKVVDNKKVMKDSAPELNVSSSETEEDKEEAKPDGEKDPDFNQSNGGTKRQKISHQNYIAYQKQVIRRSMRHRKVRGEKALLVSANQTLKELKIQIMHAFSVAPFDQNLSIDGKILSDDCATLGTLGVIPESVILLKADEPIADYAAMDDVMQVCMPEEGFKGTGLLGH
Method in brief: as §1

USP5 = molecular target: T4, USP5 (UniProt P45974)
T4 sequence (whole entry): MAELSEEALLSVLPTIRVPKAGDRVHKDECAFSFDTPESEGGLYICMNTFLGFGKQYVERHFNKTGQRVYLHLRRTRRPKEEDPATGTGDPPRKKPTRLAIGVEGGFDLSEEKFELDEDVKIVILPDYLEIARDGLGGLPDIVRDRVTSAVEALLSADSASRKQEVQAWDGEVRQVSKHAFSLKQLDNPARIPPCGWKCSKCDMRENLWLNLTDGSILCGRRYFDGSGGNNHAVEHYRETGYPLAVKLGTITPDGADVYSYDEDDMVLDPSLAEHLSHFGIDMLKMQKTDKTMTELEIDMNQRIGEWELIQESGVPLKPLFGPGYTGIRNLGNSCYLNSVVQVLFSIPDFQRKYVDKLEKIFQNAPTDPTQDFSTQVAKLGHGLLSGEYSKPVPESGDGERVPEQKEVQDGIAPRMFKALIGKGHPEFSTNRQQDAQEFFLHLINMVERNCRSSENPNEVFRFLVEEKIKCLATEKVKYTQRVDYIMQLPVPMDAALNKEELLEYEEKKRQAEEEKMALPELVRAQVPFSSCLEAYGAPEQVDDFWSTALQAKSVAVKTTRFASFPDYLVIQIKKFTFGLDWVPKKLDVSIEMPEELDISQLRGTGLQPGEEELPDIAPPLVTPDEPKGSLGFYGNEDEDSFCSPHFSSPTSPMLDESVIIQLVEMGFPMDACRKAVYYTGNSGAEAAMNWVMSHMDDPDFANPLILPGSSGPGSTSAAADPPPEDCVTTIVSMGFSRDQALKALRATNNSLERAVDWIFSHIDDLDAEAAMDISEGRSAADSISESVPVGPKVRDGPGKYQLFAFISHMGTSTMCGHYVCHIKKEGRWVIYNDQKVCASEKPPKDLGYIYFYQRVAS
Method in brief: as §1

USP54 = USP54 (UniProt Q70EL1)
USP54, sequence (Q70EL1 whole entry): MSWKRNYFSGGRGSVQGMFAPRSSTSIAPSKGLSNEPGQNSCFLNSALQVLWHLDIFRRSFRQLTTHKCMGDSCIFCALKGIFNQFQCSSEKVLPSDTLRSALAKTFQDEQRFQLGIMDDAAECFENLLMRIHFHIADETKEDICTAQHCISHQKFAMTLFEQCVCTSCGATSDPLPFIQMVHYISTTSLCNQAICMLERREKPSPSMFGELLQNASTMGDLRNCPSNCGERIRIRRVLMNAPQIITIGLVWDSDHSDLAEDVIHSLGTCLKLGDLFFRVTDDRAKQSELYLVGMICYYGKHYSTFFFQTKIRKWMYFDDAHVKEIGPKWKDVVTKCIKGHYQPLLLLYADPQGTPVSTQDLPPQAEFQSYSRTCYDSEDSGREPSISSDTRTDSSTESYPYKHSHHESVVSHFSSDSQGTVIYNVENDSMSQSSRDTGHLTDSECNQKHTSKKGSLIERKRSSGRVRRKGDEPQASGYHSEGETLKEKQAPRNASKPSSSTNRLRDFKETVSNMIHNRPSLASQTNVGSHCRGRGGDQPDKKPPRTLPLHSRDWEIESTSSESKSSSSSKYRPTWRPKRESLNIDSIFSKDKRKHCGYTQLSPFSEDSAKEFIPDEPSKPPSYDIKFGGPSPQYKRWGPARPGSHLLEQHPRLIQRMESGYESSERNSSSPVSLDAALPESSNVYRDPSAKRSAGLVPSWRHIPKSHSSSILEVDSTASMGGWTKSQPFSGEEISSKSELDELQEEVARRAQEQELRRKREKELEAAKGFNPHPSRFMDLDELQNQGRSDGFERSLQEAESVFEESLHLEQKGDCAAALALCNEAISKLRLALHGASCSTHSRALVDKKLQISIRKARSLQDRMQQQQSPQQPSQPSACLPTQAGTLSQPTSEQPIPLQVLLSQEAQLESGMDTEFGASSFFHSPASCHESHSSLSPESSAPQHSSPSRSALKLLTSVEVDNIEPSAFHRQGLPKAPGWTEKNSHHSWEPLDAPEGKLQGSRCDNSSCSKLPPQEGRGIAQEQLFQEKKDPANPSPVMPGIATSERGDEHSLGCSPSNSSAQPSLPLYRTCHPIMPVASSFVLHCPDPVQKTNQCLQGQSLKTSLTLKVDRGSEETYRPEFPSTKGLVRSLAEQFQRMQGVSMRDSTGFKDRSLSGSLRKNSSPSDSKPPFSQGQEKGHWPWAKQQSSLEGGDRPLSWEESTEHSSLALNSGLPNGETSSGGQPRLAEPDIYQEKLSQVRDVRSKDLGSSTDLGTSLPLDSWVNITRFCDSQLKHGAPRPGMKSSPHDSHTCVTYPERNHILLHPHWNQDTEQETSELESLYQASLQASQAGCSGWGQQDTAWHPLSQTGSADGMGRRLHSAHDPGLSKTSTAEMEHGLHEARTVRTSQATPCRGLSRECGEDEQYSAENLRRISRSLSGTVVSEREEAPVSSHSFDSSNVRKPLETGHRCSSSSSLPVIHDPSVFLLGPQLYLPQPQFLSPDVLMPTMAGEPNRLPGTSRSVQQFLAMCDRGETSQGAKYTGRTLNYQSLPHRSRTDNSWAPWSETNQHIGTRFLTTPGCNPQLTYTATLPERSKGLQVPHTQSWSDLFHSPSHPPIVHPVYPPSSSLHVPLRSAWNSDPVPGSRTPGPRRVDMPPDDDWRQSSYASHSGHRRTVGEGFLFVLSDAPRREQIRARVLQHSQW
Method in brief: as §1

USP7 = USP7 (UniProt Q93009)
USP7, sequence (Q93009 whole entry, looked up): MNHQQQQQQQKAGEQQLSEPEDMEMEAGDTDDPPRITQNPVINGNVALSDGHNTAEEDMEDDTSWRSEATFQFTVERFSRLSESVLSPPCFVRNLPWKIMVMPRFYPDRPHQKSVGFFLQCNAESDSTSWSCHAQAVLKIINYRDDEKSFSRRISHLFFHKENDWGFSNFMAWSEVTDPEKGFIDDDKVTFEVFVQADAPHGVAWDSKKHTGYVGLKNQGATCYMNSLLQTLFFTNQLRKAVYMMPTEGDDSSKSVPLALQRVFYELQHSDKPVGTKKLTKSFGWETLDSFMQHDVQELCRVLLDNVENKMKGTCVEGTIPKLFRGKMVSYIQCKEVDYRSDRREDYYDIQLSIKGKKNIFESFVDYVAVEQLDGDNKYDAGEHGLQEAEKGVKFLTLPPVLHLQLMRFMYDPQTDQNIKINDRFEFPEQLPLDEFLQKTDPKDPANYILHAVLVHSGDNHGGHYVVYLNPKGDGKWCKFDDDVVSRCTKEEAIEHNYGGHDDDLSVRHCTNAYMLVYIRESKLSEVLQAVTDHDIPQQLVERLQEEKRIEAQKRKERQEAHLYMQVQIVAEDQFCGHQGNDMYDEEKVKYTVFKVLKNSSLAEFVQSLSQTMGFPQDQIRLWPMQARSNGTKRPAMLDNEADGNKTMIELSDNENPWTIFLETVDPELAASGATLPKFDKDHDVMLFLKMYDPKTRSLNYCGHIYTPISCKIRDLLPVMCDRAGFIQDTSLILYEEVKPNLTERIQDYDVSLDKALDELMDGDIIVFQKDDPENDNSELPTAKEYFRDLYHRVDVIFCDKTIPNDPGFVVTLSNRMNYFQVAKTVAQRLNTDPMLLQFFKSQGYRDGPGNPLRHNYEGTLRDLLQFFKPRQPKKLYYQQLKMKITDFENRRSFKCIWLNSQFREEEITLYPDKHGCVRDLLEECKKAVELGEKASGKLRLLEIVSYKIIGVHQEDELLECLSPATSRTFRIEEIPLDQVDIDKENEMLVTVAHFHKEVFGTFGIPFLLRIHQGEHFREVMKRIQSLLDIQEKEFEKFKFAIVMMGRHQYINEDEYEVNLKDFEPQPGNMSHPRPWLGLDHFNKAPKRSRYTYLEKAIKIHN
Method in brief: as §1

USP8 = molecular target: T5, USP8 (UniProt P40818)
T5 sequence (whole entry): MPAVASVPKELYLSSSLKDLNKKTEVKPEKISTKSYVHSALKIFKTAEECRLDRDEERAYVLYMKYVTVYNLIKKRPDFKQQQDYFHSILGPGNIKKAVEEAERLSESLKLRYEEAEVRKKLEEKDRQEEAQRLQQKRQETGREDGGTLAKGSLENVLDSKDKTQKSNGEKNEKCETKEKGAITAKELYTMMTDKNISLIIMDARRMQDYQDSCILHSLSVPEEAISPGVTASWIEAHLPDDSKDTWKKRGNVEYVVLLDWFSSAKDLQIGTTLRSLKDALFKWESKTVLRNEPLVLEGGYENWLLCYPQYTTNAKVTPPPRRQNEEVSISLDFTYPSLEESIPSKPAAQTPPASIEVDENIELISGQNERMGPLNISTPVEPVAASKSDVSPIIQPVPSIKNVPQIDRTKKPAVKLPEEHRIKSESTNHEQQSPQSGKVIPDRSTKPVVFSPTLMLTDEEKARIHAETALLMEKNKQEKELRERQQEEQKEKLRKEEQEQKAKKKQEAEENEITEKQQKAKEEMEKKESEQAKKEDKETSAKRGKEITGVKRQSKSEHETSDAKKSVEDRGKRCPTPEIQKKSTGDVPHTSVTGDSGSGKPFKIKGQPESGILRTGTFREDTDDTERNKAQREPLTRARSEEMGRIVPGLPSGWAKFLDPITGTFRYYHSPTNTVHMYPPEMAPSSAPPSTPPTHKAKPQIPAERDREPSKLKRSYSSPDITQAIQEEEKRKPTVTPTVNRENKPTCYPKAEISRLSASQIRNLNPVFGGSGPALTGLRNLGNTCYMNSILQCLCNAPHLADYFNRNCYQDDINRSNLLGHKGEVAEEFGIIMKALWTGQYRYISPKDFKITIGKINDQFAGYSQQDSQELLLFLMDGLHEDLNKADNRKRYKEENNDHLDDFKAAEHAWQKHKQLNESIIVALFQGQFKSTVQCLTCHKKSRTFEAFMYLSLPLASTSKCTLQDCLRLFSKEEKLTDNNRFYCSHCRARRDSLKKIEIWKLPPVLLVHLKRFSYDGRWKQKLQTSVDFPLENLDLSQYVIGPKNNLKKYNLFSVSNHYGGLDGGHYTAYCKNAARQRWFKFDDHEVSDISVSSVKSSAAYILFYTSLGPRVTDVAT
Method in brief: as §1

USP9X = USP9X (UniProt Q93008)
Method in brief: as §1

UniProt O00487 = molecular target: UniProt O00487
UniProt O00487, sequence (O00487 whole entry): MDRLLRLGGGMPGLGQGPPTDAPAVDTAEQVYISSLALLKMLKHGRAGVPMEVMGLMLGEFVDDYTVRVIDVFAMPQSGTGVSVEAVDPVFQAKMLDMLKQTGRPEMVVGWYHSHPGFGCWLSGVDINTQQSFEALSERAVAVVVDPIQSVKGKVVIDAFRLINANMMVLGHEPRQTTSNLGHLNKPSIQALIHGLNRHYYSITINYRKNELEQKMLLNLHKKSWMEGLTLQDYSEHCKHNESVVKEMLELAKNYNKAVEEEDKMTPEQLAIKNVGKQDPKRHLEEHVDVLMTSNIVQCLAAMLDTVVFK
Method in brief: as §1

Measured: log2 ratio of Biotin-Ahx-Ub-VS probe labelling

CC(NC(=O)CCl)c1ccc2[nH]ncc2c1 (stereo not given)
inactive: USP42 0.605 | USP46 -0.239 | USP47 0.0542 | USP48 -0.411 | USP5 -0.557 | USP54 0.532 | USP7 -0.578 | USP8 -0.403 | USP9X -0.429 | UniProt O00487 -0.121
